Source: PubChem BioAssay AID488802 (Broad Institute, 2010)
Entries with a potency or affinity are not part of this list. Active and inactive are the calls of the source. The rule behind the calls is not given here.

Assay: single-agent growth inhibition of C. albicans, dose response, counter-screen for antifungal drug resistance project, C. albicans CaCi-2, dry powder (AID 488802)
Details: C. albicans CaCi-2 (fluconazole-resistant clinical isolate) growth, no fluconazole, Alamar Blue, 48 h; series mostly up to 26 µM

Structure (SMILES)	outcome	activity change, negative = inhibition
O=C(Cn1nc(-c2ccccc2)c2cc(Cl)ccc21)N1CCOCC1	inactive	–
O=C(Cn1nc(-c2ccccc2)c2ccccc21)N1CCc2ccccc2C1	inactive	–
CCOC(=O)c1nn(Cc2ccc(Cl)cc2)c2ccccc12	inactive	–
COC(=O)Cn1nc(C)c2ccccc21	inactive	–
COc1ccc2c(c1)c1nc3n(c(=O)c1n2CC(=O)N1CCC(C)CC1)CCS3	–	13.5% [at 2.6 µM] (inactive)
COc1ccc2c(c1)c1nc3n(c(=O)c1n2CC(=O)N1CCC(Cc2ccccc2)CC1)CCS3	inactive	–
CCN(CC)C(=O)Cn1c2ccccc2c2nc3n(c(=O)c21)CCS3	inactive	–
CC1CCN(C(=O)Cn2c3ccc(F)cc3c3nc4n(c(=O)c32)CCCS4)CC1	inactive	–
O=C(c1csc2ccccc12)N1CCN(c2ccnc3cc(Cl)ccc23)CC1	inactive	–
O=c1c2[nH]c3ccccc3c2nc2n1CCS2	inactive	–
CCCNC(=O)Cn1nc(-c2ccccc2)c2ccccc21	inactive	–
O=C(Cn1c2ccccc2c2nc3n(c(=O)c21)CCS3)N1CCCC1	inactive	–
O=C(Nc1ccc(C(F)(F)F)cc1)N1CCN(c2ccnc3cc(Cl)ccc23)CC1	inactive	–
O=C(Cn1c2ccccc2c2nc3n(c(=O)c21)CCS3)NCCc1ccc(Cl)cc1	inactive	–
O=C(Cn1nc(-c2ccccc2)c2ccccc21)NCc1ccc(Cl)cc1	inactive	–
